TGFb inhibitor – inhibitors of TGF-b signaling; 410,000 tested, 1.2% active; AID 588855; HepG2 CAGA-GFP TGF-b/SMAD3 reporter, GFP fluorescence, 18 h; TGF-beta stimulated, 500 pg/mL final; Potency, µM (top dose mostly 46.1 µM), for inactives: at the highest dose activity, negative = inhibition, most hits filed as inhibitors; further: potency means the concentration at half of the fitted maximal effect; on the % scale 0 is the no-effect control and ±100 the full control effect; nearly all actives have a fitted effect of over 65% in size
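Inhibition was scored as loss of TGF-beta-induced (500 pg/mL final, 18 hours, 37 degrees C) GFP in HEPG2 cells carrying a CAGA-GFP reporter, in DMEM with 1% FBS. Well GFP was summed per cell; Activity was normalised to unstimulated and stimulated DMSO wells, then concentration-response fitting.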
TDP1 block – inhibitors of human tyrosyl-DNA phosphodiesterase TDP1. Q9NUW8. recombinant TDP1, AlphaScreen DNA substrate cleavage. Potency, µM (highest dose often 130 µM), for the others: at the highest dose activity change, negative = inhibition, actives largely listed as inhibitors. 350,000 tested, 0.28% active. AID 485290; further: potency means the concentration at half of the fitted maximal effect; on the % scale 0 is the no-effect control and ±100 the full control effect; nearly all actives have a fitted effect of over 40% in size
Target sequence (Q9NUW8 whole entry, looked up): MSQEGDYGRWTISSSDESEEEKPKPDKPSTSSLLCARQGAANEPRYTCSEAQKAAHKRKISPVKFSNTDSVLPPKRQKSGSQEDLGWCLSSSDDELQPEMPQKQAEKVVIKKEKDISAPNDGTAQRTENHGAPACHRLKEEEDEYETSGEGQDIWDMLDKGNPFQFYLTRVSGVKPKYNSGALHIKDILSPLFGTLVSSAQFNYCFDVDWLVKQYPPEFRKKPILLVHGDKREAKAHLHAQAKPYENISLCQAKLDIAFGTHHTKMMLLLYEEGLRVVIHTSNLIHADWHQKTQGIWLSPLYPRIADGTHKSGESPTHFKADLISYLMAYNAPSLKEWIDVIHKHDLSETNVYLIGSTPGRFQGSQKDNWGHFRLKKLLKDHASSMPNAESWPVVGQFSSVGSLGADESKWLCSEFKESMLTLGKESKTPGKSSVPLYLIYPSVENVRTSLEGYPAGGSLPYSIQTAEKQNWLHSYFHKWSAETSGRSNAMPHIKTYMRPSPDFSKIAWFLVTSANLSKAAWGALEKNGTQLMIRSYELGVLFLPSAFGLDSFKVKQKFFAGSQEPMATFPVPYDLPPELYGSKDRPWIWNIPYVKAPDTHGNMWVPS
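Enzyme-compound mixtures sat 15 min at room temperature, followed by a 5 min reaction with 15 nM final substrate and 10 min with AlphaScreen beads. Recombinant human Tdp1 was used at 1 nM final.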
TDP1 cell CPT – DT40-hTDP1 cell growth loss with CPT; 420,000 tested, 12% active; chicken DT40 Tdp1-/-;hTDP1 cells + 20 nM CPT, ATP luminescence, 48 h; Potency, µM (highest dose often 46.2 µM), for the others: at the top dose activity change, negative = growth inhibition, usual class: inhibitors; AID 686979; further: potency means the concentration at half of the fitted maximal effect; on the % scale 0 is the no-effect control and ±100 the full control effect; nearly all actives have a fitted effect of over 55% in size
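Cell growth measured by CellTiter-Glo luminescence after a minimum 48 h, 37 C compound exposure with 20 nM CPT in Tdp1-knockout DT40 cells stably expressing hTDP1, seeded 400/well; qHTS titration format.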
IL1B secr inh – blocks inflammasome-driven IL-1 beta release; THP-1 LPS/ATP IL-1B secretion, AlphaLISA, 16 h; hits give low values; activity change, % at 57.5 µM; 360,000 tested, 4.7% active; AID 743279; in the data active means activity change below about -50%; inconclusive means mostly about -30% to -49%; further: on the % scale 0 is the no-effect control and ±100 the full control effect
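THP-1 cells pretreated 1 hr with compounds (up to 57.5 uM final), then stimulated with LPS (250 ng/mL final) plus ATP (1.25 mM final); secreted IL-1B measured by AlphaLISA after 16 hr, decreased signal indicating inhibition.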
HepG2 viability – counter-screen for TGF-b inhibitors: cytotoxicity in HepG2 cells. HepG2 CAGA-GFP viability, ATP luminescence, 18 h. Potency, µM (titrated, usually from 46.1 µM), without a hit: top-dose activity change, negative = cytotoxicity, actives largely listed as cytotoxic. 410,000 tested, 0.76% active. AID 588856; further: potency means the concentration at half of the fitted maximal effect
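HepG2 CAGA-GFP cells (1000/well, DMEM with 1% FBS) received compound, then TGF-beta at 500 pg/mL final, and were incubated 18 hours at 37 degrees C. Viability was read by CellTiter-Glo luminescence. Media-only wells were set as complete cell-killing and DMSO as no toxicity.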
DT40 TDP1 no CPT – qHTS for Inhibitors of human tyrosyl-DNA phosphodiesterase 1 (TDP1): qHTS in cells in absence of CPT; DT40 Tdp1-/- hTDP1 cells, no CPT, ATP luminescence, 48 h; Potency, µM (titrated, usually from 46.2 µM), for inactives: at the highest dose activity change, negative = growth inhibition, usual class: inhibitors; 420,000 tested, 15% active; AID 686978, 2013; further: potency means the concentration at half of the fitted maximal effect; on the % scale 0 is the no-effect control and ±100 the full control effect; nearly all actives have a fitted effect of over 55% in size
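DT40 Tdp1-/-;hTDP1 cells, no CPT (DMSO vehicle only), 400 cells/well; compounds pin-transferred; ≥48 hr, 37 °C; CellTiter-Glo 30 min RT dark, luminescence read.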
The depositor's hits bear a star; i = inactive; ? = inconclusive; . = not tested or not shown; [ ] = another dose, or the depositor's remark. An excerpt weighted towards active compounds, which were near 18% of everything screened. Unless noted, the call rests on the fitted dose curve; in most records, active means well fitted curve in the direction sought with a large enough effect; inconclusive means small, poorly fitted or top-dose-only effect, or another doubt; inactive means no such curve, though single readings can be large; an effect the other way counts as inactive or inconclusive.

SMILES	TGFb inhibitor	TDP1 block	TDP1 cell CPT	IL1B secr inh	HepG2 viability	DT40 TDP1 no CPT
CCOC(=O)Cc1csc(SCC(=O)Nc2cccc(Cl)c2)n1	23%	2%	?	-7	-21%	15µM*
Cc1cc(C)[n+](C)c2ccccc12	5%	.	3%	.	-25%	-10%
Cc1c(C(=O)OC(C)C)sc(NC(=O)C2c3ccccc3Oc3ccccc32)c1C(=O)OC(C)C	-13%	3%	23µM*	.	-15%	23µM*
CCOc1cc(C(=O)NCCCNC(=O)c2cc(OCC)c(OCC)c(OCC)c2)cc(OCC)c1OCC	1%	.	-25%	44	-40%	-24%
COc1ccc(OC)c(-c2cc(C(=O)Nc3c(C)nn(Cc4ccc(Cl)cc4)c3C)no2)c1	-3%	2%	?	-63*	-8%	21µM*
O=C(Nc1ccsc1C(=O)O)c1cccc(Oc2ccccc2)c1	7%	.	?	27	-22%	-15%
CCOc1ccc(-c2nnc(Nc3ccc(S(N)(=O)=O)cc3)c3ccccc23)cc1	-1%	.	4%	.	2%	-23%
Cc1cccc(-n2ncc(C(=O)N3CCN(C4CCCCC4)CC3)c2C2CCN(C(=O)OC(C)(C)C)CC2)c1	8.9µM*	6%	16µM*	.	-18%	21µM*
O=C(O)c1ccccc1OS(=O)(=O)O	.	5%	.	.	.	.
CC(C)Oc1ccc(S(=O)(=O)N2CCOCC2)cc1NC(=O)Cc1ccsc1	16%	2%	21µM*	-7	-42%	?
CCOC(=O)c1ccc(NC(=O)CSc2nnc(-c3ccncc3)n2-c2ccccc2)cc1	2%	5%	-6%	.	-1%	-4%
COc1ccc(-c2nnc(SCC(=O)NCCc3ccc(OC)c(OC)c3)nc2-c2ccc(OC)cc2)cc1	?	.	18µM*	.	-23%	18µM*
C=C[C@@H]1c2cc(C)ccc2N(S(=O)(=O)c2ccc(C)cc2)[C@H](c2ccc(C(=O)OC)cc2)C1(C#N)C#N	7%	.	?	.	13%	?
COc1ccc(-c2nc(CSc3nnc(C)n4c3cc3occc34)c(C)o2)cc1OC	-41%	-3%	10µM*	.	-33%	12µM*
CN(CCO)c1cc(Sc2nc3ccccc3s2)c2nonc2c1[N+](=O)[O-]	?	5%	2.1µM*	-17	-99%	1.8µM*
CCCN(CCC)CC(O)Cn1c2ccccc2c2ccccc21 (centres undefined)	7%	-2%	?	-75*	0%	?
NS(=O)(=O)c1ccc(CCNC(=O)c2ccc(C#CC3(O)CCCCC3)cc2)cc1	-19%	-2%	21µM*	-8	-17%	2.6µM*
Cc1cccc(C)c1NC(=O)C1c2ccccc2OCC(=O)N1CCCN1CCOCC1 (centres undefined)	.	.	-22%	64	.	-14%
COC(=O)[C@@]12C[C@@H](CC(=O)N3CCOCC3)C(=O)N(Cc3cccc4ccccc34)C1=CCC(C)(C)C2	.	.	16µM*	-26	.	?
COc1cc(Cl)c(C)cc1NC(=O)COc1ccc(C)nc1[N+](=O)[O-]	8%	-1%	?	11	-7%	?
Cc1ccc(NC(=O)COC(=O)c2ccccc2Nc2ccccc2)cc1	-1%	-4%	5%	0	-4%	-12%
O=C(Nc1cc(S(=O)(=O)N2CCCCC2)ccc1N1CCOCC1)c1ccc(F)cc1	0%	5%	?	-3	-20%	-26%
COc1ccc(Cl)cc1NC(=O)Nc1cccc([N+](=O)[O-])c1C	?	5%	?	-6	-2%	23µM*
Cc1c(C)c2c(c(C)c1O)CCC(C)(COc1ccc(CC3SC(=O)NC3=O)cc1)O2 (centres undefined)	.	25%	13µM*	.	.	13µM*
Cc1ccc(N(Cc2cc3cc(C)ccc3[nH]c2=O)C(=O)c2cccs2)cc1	6%	-3%	?	11	-20%	23µM*
SMILES	TGFb inhibitor	TDP1 block	TDP1 cell CPT	IL1B secr inh	HepG2 viability	DT40 TDP1 no CPT
COc1ccc(C(CCN2CCN(c3ccccc3)CC2)c2c(OC)cc(OC)c3c(-c4ccccc4)cc(=O)oc23)cc1 (centres undefined)	?	16%	?	4	-11%	?
CC(C)(C)[C@H]1C=C(C(=O)NC2CC2)O[C@@H](OCc2ccc(CO)cc2)C1	-4%	0%	?	20	1%	?
CCc1ccc(CNC(=O)C2COc3ccccc3C2)cc1 (centres undefined)	-11%	8%	-7%	.	5%	1%
CN1/C(=C\C(=O)COC(=O)Cn2nnc(-c3ccccc3)n2)C(C)(C)c2ccccc21	3%	-1%	4.1µM*	8	-39%	3.7µM*
Cc1ccc(C)c(NC(=O)Cn2c(=O)n(Cc3cccs3)c(=O)c3cccnc32)c1	-18%	-4%	18µM*	.	-28%	13µM*
CCOc1cccc(C(=O)Nc2ccc3oc(Cc4ccc(Cl)cc4)nc3c2)c1	?	6%	?	-15	6%	?
COc1ccc(CN2CC[C@@H](N3CCOCC3)[C@H](O)C2)cc1F	-2%	.	20%	3	-1%	-4%
CN1C=CC(=C2C=CN(C)C=C2)C=C1	.	23%	.	.	.	.
CC(C)(C)C(=O)CNCC(=O)C(C)(C)C	5%	5%	4%	81	9%	13%
Nc1ncc([N+](=O)[O-])c(N2CCCCCC2)n1	-12%	6%	?	-16	7.1µM*	-30%
CC1=CC2=NC(=O)/C(=C/c3cccn3Cc3ccccc3)C(=N)N2O1	-2%	7%	19%	26	10%	?
CCOc1ccc2oc(C(=O)NNC(=O)c3ccccc3O)c(C)c2c1	?	.	?	31	-4%	26µM*
Cc1[nH]n(C(N)=S)c(=O)c1N=Nc1cccc([N+](=O)[O-])c1C	?	8%	-5%	-4	20µM*	?
N#C/C(=C/c1ccc(Sc2nc3ccccc3[nH]2)o1)c1cccc(F)c1	?	-4%	21µM*	-94*	-19%	?
COc1ccc(C2CC(c3ccccc3)Oc3cc4c(cc32)OCO4)cc1 (centres undefined)	-26%	20%	.	.	-24%	.
O=C(NNc1ccccc1)Nc1ccccc1F	1%	12%	?	-3	-7%	7.3µM*
CCc1ccc(NC(=O)CSc2nnc(-c3cc4occc4n3C)n2-c2ccccc2C)cc1	-4%	10%	?	.	-5%	?

Compound activity deposited in PubChem by National Center for Advancing Translational Sciences (NCATS).
